Our source for the Potency values is PubChem BioAssay (Tox21).

The nature of test [1]: Caspase-3/7 induction in HepG2 cells by small molecules, qHTS assay (AID 1346978). Note: nearly all actives have a fitted effect of over 15% in size. The procedure, abridged:
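Wild-type HepG2 cells (2,000/well) were settled 5 h at 37 C, 5% CO2, then exposed to compounds in DMSO for 17 h. Caspase-3/7 activity was read by luminescence 30 min after adding Caspase-Glo 3/7 reagent at room temperature.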

A short description of test [2]: Caspase-3/7 induction in CHO-K1 cells by small molecules, qHTS assay (AID 1346980). Note: nearly all actives have a fitted effect of over 15% in size. The procedure, abridged: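 Wild-type cells were seeded at 1,500 per well and settled 5 hr at 37 C, 5% CO2, then exposed to DMSO-dissolved compounds for 17 hr. Caspase-Glo 3/7 reagent was added, and luminescence was read after 30min at room temperature.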
Test [3] is described as follows: Caspase-3/7 induction in HepG2 cells by small molecules, qHTS cell viability counter screen (AID 1346981). Note: nearly all actives have a fitted effect of over 30% in size. Note: potency is the fitted concentration of half-maximal effect. The gist of the method: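 After a 5-hr attachment period at 37 C and 5% CO2, wild-type HepG2 cells received compounds in DMSO. Sixteen hours later CellTiter-Fluor was dispensed and the fluorescent signal quantified after a further hour.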
Test [4] has as its target Nuclear receptor subfamily 1 group I member 2 (Homo sapiens) (UniProt O75469). Kind of test: Human pregnane X receptor (PXR) small molecule agonists, qHTS assay (AID 1346982). Note: nearly all actives have a fitted effect of over 35% in size. Note: potency is the fitted concentration of half-maximal effect. The procedure, abridged: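 Tox21 qHTS; PXR-Luc HepG2; compounds pinned from DMSO; 24 hr, 37 C; ONE-Glo luciferase detection, 30 min room temperature.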
For test [5], the target named is Acetylcholinesterase (Homo sapiens) (UniProt P22303). The experiment in a line: Acetylcholinesterase (AChE) small molecule antagonists: colormetric cell-based qHTS assay (AID 1347395; calls by dose curve; note: nearly all actives have a fitted effect of over 30% in size; note: potency is the fitted concentration of half-maximal effect). The gist of the method:
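Colorimetric readout: DTNB quantifies thiocholine from acetylthiocholine hydrolysed by endogenous AChE of SH-SY5Y cells (2,000/well, plated overnight). Compound pretreatment 30 min, substrate incubation 90 min, both 37 C.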

The target is the same in test [6]. The experiment in a line: Acetylcholinesterase (AChE) small molecule antagonists: enzyme-based qHTS assay (AID 1347397; calls by dose curve; note: nearly all actives have a fitted effect of over 55% in size; note: potency is the fitted concentration of half-maximal effect). As to conditions: Potency: AChE enzyme activity inhibition. The procedure, abridged: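 Tox21 library chemicals are tested in qHTS format against recombinant human AChE. The enzyme, dispensed at 50 mU/mL, sits with compound for 30 min at room temperature. A DTNB–acetylthiocholine cocktail follows, and colour is read after 10 min.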

For test [7] the target is unchanged. Kind of test: Acetylcholinesterase (AChE) small molecule antagonists: fluorescence cell-based qHTS assay (AID 1347398; calls by dose curve; note: nearly all actives have a fitted effect of over 50% in size; note: potency is the fitted concentration of half-maximal effect). The following applies: Potency: AChE activity. The procedure, abridged:
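Cellular AChE inhibition: SH-SY5Y cells treated with test chemical for 30 min at 37 C, then acetylthiocholine hydrolysis followed over 40 min at room temperature via thiocholine-reactive Thiolite Green fluorescence (490/520 nm).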

Test [8] has the same target. The experiment in a line: Acetylcholinesterase (AChE) small molecule antagonists: enzyme-based qHTS assay with human liver microsomes (AID 1347399; calls by dose curve; note: nearly all actives have a fitted effect of over 60% in size). The following applies: Potency: qHTS inhibition. The gist of the method: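 Recombinant human AChE (50 mU/mL in the enzyme mix) and human liver microsomes (0.25 mg/mL final) were preincubated with compound and NADPH (0.25 mg/mL final) for 30 min at 37 C. Acetylthiocholine/DTNB was then added; thiocholine was read colorimetrically after 10 min at room temperature.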

For test [9], the target named is Cytochrome P450 2C19 (Homo sapiens) (UniProt P33261). Kind of test: Cytochrome P450 Family 2 Subfamily C Member 19 (CYP2C19) small molecule antagonists: luciferase reporter qHTS assay (AID 1671197). Note: nearly all actives have a fitted effect of over 65% in size. Note: potency is the fitted concentration of half-maximal effect. The gist of the method:
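P450-Glo CYP2C19 system: enzyme-substrate mix with compound 10 min at room temperature, then NADPH regeneration solution, 1 h at 37C. Proluciferin-to-luciferin conversion detected by luminescence after 20 min with detection reagent; ketoconazole as positive control.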

The target in test [10] is Cytochrome P450 2C9 (Homo sapiens) (UniProt P11712). Kind of test: Cytochrome P450 Family 2 Subfamily C Member 9 (CYP2C9) small molecule antagonists: luciferase reporter qHTS assay (AID 1671198). Note: nearly all actives have a fitted effect of over 50% in size. Note: potency is the fitted concentration of half-maximal effect. The gist of the method:
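CYP2C9 activity was measured with a P450-Glo proluciferin substrate. Enzyme–substrate mix was held with compound for 10 min at room temperature, then NADPH regeneration solution was added for 1 h at 37C. Luciferin product was read as luminescence.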

The target of test [11] is Cytochrome P450 1A2 (Homo sapiens) (UniProt P05177). The experiment in a line: Cytochrome P450 Family 1 Subfamily A Member 2 (CYP1A2) small molecule antagonists: luciferase reporter qHTS assay (AID 1671199). Note: nearly all actives have a fitted effect of over 50% in size. Note: potency is the fitted concentration of half-maximal effect. The gist of the method:
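Room-temperature CYP1A2 reaction with proluciferin substrate: compounds added from DMSO, 10 min preincubation, NADPH regeneration for 1 h. Luciferin detection reagent then added; luminescence recorded as RLU.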

In test [12] the target is Cytochrome P450 3A4 (Homo sapiens) (UniProt P08684). The experiment in a line: Cytochrome P450 Family 3 Subfamily A Member 4 (CYP3A4) small molecule antagonists: luciferase reporter qHTS assay (AID 1671201). Note: nearly all actives have a fitted effect of over 50% in size. Note: potency is the fitted concentration of half-maximal effect. The procedure, abridged:
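Recombinant human CYP3A4 converts a proluciferin substrate to luciferin over 1 h at room temperature after NADPH regeneration solution is added (compound preincubated 10 min); detection reagent stops reaction, luminescence read 20 min later as relative units.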

Test [13] deals with Voltage-gated inwardly rectifying potassium channel KCNH2 (Homo sapiens) (UniProt Q12809). The experiment in a line: Human Ether-a-go-go-Related Gene (hERG) channel small molecule antagonists: fluorescence cell-based qHTS assay (AID 1671200). Note: nearly all actives have a fitted effect of over 50% in size. Note: potency is the fitted concentration of half-maximal effect. The procedure, abridged:
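Thallium flux as potassium surrogate: FluxOR II dye loaded 1 h at room temperature into hERG-expressing U2OS cells, then stimulus buffer added after 10 min. Kinetic 480 nm excitation/540 nm emission read, 2 min.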

Test [14] deals with Cytochrome P450 2D6 (Homo sapiens) (UniProt P10635). Kind of test: Cytochrome P450 Family 2 Subfamily D Member 6 (CYP2D6) small molecule antagonists: luciferase reporter qHTS assay (AID 1671196). Note: nearly all actives have a fitted effect of over 50% in size. Note: potency is the fitted concentration of half-maximal effect. The procedure, abridged: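 Room-temperature luminescent CYP2D6 activity assay: compound preincubated 10 min with enzyme–substrate mix, NADPH-initiated reaction 1 h, detection reagent 20 min before reading.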

Test [15] is described as follows: Caspase-3/7 induction in CHO-K1 cells by small molecules, qHTS cell viability counter screen (AID 1346979). Note: potency is the fitted concentration of half-maximal effect; nearly all actives have a fitted effect of over 35% in size. The gist of the method:
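Cytotoxicity counter screen: CellTiter-Fluor added to compound-treated wild-type CHO-K1 cells at 16 h (37C, 5% CO2), fluorescence measured 1 h later; same wells as caspase-3/7 measurement.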

Several values for one entry are separate records, joined by “and”; a condition that tells them apart may be missing. Equal values may be shown once. Inconclusive results are not listed. Activity calls are given as the source filed them. Unless noted, calls come from the whole dose curve; as a rule, active = well fitted curve in the direction sought with a large enough effect in the repeat runs; inconclusive = weak or mixed curves; inactive = no such curve, though single readings can be large; an effect the other way counts as inactive or inconclusive.

Sequence of Nuclear receptor subfamily 1 group I member 2 (Homo sapiens) (O75469 whole entry, looked up): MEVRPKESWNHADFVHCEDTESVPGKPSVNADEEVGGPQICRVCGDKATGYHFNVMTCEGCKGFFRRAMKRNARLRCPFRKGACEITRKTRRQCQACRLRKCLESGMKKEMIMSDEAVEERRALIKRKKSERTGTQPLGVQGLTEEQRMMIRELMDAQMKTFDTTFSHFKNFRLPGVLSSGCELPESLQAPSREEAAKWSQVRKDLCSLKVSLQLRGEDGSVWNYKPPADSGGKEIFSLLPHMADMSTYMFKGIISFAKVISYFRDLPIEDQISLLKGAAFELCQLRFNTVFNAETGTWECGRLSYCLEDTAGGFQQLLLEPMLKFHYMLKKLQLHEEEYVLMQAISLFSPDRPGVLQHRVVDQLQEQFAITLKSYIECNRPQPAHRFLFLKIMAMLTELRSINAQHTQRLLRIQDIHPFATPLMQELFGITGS
Sequence of Cytochrome P450 2C19 (Homo sapiens) (P33261 whole entry, looked up): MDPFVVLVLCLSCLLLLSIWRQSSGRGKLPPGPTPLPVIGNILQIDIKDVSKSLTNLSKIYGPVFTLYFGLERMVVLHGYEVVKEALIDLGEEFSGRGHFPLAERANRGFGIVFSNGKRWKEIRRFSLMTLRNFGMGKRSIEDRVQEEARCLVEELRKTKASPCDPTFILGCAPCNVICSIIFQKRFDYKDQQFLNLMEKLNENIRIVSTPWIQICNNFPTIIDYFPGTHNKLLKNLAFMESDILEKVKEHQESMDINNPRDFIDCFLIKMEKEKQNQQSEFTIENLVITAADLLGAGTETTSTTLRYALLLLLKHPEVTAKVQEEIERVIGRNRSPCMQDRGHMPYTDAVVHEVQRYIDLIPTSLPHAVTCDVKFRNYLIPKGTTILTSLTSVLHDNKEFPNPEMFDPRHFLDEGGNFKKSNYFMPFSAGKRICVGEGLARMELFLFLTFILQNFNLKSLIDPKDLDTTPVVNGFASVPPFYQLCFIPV
Sequence of Cytochrome P450 3A4 (Homo sapiens) (P08684 whole entry, looked up): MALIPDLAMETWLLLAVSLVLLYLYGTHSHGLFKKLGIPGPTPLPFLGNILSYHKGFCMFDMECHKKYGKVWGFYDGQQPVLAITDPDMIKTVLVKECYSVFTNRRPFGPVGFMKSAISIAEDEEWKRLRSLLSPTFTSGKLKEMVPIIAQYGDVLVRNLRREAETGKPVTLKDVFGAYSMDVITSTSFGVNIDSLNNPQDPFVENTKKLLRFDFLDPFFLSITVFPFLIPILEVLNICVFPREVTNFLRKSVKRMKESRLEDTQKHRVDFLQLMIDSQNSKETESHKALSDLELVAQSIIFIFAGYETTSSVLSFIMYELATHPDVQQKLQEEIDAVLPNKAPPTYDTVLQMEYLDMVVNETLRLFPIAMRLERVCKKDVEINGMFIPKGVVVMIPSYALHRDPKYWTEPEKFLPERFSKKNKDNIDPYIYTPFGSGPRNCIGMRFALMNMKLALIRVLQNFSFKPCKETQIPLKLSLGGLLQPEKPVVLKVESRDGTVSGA
Sequence of Cytochrome P450 1A2 (Homo sapiens) (P05177 whole entry, looked up): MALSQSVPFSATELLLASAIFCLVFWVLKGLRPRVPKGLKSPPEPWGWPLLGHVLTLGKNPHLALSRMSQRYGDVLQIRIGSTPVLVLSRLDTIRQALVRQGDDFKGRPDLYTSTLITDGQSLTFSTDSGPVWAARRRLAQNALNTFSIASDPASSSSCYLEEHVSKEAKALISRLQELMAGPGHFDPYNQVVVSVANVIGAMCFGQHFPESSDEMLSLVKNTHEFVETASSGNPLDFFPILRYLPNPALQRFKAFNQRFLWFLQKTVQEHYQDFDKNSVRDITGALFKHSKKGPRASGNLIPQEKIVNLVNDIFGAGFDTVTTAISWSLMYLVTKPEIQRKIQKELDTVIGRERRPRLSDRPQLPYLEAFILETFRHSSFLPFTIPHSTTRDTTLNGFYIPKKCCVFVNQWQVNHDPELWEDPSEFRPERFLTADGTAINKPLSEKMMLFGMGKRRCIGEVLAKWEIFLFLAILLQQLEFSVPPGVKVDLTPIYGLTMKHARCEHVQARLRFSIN
Sequence of Cytochrome P450 2C9 (Homo sapiens) (P11712 whole entry, looked up): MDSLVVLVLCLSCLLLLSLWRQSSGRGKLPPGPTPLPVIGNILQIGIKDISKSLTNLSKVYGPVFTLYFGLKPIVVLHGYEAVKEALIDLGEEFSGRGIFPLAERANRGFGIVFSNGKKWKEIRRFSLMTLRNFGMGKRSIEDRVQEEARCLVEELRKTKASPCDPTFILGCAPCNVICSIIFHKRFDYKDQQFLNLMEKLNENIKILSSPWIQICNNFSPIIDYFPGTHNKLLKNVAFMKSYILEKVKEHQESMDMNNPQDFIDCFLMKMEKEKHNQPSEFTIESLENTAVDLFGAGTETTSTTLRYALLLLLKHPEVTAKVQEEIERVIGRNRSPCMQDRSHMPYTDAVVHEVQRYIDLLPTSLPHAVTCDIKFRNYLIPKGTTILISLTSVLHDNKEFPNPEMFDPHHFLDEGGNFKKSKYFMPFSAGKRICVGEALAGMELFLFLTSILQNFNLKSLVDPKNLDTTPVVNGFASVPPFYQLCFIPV
Sequence of Acetylcholinesterase (Homo sapiens) (P22303 whole entry, looked up): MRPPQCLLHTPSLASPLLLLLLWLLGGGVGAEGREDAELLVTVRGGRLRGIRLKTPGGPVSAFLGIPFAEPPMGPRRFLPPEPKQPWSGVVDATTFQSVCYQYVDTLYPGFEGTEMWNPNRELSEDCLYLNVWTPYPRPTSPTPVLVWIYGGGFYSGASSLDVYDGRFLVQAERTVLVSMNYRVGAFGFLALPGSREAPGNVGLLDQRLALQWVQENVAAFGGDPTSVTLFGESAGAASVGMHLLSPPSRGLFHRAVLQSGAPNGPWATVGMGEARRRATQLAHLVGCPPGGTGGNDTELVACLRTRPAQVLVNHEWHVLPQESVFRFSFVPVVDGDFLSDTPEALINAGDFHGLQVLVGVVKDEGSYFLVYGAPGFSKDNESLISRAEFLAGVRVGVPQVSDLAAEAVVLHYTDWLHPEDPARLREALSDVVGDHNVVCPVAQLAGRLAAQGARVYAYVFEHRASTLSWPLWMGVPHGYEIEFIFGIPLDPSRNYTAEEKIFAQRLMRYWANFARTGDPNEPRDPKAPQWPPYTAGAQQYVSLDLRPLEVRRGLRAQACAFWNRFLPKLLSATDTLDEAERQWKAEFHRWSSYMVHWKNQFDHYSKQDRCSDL
Sequence of Cytochrome P450 2D6 (Homo sapiens) (P10635 whole entry, looked up): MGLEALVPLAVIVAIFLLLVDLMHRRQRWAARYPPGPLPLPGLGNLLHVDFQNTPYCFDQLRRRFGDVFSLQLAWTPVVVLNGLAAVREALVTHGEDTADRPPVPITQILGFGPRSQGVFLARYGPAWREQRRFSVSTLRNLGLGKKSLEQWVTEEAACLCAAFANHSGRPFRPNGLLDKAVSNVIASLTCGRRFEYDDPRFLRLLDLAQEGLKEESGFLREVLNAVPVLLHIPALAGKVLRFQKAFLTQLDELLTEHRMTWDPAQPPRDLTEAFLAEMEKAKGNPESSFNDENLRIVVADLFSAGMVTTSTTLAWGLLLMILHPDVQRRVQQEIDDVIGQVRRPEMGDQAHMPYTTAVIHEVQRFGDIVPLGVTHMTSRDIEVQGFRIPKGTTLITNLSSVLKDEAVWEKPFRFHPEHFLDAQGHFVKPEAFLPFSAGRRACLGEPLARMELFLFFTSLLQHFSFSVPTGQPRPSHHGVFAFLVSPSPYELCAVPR
Sequence of Voltage-gated inwardly rectifying potassium channel KCNH2 (Homo sapiens) (Q12809 whole entry, looked up): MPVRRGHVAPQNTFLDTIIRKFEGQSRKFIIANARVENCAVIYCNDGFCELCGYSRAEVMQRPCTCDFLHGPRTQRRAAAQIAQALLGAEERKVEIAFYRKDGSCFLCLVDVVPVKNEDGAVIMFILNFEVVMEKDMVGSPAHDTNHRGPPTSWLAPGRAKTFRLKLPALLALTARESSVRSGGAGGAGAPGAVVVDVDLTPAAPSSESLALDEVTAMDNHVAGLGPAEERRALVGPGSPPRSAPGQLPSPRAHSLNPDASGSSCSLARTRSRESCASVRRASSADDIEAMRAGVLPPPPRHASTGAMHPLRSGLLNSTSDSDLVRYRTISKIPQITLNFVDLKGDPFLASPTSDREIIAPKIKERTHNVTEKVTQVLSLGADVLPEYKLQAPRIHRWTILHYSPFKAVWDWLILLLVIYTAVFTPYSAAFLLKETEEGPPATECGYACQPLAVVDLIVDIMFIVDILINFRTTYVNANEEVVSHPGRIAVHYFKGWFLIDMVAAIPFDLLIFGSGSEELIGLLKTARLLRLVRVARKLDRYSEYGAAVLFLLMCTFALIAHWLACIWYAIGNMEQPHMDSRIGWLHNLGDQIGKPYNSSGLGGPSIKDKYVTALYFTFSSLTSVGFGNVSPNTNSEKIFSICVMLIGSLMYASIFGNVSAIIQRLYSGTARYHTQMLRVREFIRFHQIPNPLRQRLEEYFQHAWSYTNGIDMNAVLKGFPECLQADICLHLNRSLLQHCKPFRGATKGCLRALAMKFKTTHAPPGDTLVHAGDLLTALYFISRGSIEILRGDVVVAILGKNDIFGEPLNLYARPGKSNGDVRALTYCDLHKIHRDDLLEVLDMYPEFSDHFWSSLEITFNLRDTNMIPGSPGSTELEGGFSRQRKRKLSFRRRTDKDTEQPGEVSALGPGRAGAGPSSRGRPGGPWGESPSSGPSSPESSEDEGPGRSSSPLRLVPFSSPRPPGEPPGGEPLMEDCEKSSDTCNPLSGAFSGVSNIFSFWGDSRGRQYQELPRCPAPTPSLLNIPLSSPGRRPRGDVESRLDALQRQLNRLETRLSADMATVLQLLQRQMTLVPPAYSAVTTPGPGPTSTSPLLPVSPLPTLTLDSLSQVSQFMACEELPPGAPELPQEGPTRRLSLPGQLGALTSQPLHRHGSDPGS

With `c1ccc(N=NNc2ccccc2)cc1`, the Potency entry in test [1], in test [2], in test [5], in test [6], in test [7] and in test [8] was “inactive” in each case. For the same molecule, the Potency was 28.3 µM (active) in test [3]; 31.7 µM (active) and 30.6 µM (active) in [4]; 23.2 µM (active) and 50.2 µM (active) in test [9]; 26 µM (active) and 31.7 µM (active) in [10]; 13.1 µM (active) and 15.9 µM (active) in test [11]; 26 µM (active) in test [12].

As to `CCC[CH2][Sn]([CH2]CCC)([O]C(C)=O)[O]C(C)=O`, the Potency entry in [1], in [2], in test [5], in test [6], in [7] and in test [8] was “inactive” throughout. Also, the Potency entry in [9], in test [10], in test [11], in [13] and in test [12] was “inactive” each time. In addition, the Potency in test [3] is 49 µM (active); in [4] it was 7.77 µM (active).

Take `CN(C)c1ccc(N)cc1`: the Potency entry in test [1], in test [2] and in test [8] was “inactive” each time. Also, the Potency in test [3] is 47.4 µM (active); in test [4] it was 8.42 µM (active); in test [5], 12.3 µM (active); in test [6], 61.8 µM (active); in test [7] it was 11 µM (active); in test [14], 24.6 µM (active). Besides, the Potency in test [10] was 31 µM (active); in test [11], 12.3 µM (active); in test [12] it was 19.5 µM (active).

In the case of `Oc1ccc(Cl)c(Cl)c1`, the Potency entry in test [1], in [2], in test [3], in test [5], in test [6] and in [7] was “inactive” throughout. The Potency entry in test [8], in test [10] and in test [13] was “inactive” in each case. In [4], the Potency was 60.2 µM (active).

In the case of `COP(=S)(OC)Oc1nc(Cl)c(Cl)cc1Cl`, the Potency result in test [1], in [2], in test [3], in test [4], in [5] and in [6] was “inactive” throughout. In addition, the Potency result in [7], in test [8], in test [14] and in test [13] was “inactive” each time. The values for the Potency in test [10], in [11] and in [12] were 25.2 µM (active), 44.8 µM (active) and 11.2 µM (active), respectively.

In the case of `CCN1CCC2(CC1)COc1cc3c(cc12)N(C(=O)c1ccc(-c2ccc(-c4nnc(C)o4)cc2C)cc1)CC3`, the Potency is 25.2 µM (active) in test [15]; 50.2 µM (active) in test [3]; 3.99 µM (active) in [4]; 29.3 µM (active) in test [5]; 10.4 µM (active) in test [7]; 32.8 µM (active) in [14]. The Potency in test [9] was 23.2 µM (active). Also, the Potency result in test [8], in test [11], in test [13] and in test [12] was “inactive” in each case.

On to `CNN`, for which the Potency result in test [1], in test [2], in [3], in [5], in test [6] and in test [7] was “inactive” each time. In addition, the Potency entry in [8], in test [9], in [10], in test [11], in [13] and in test [12] was “inactive” each time.

`C1=CCC=C1`: the Potency result in [2], in [3] and in test [13] was “inactive” throughout.

`CC(C)(C)c1ccc(OP(=O)(Oc2ccccc2)Oc2ccccc2)cc1`: the Potency result in test [1], in [2], in [3], in test [8], in test [14] and in test [12] was “inactive” each time. Moreover, the Potency in test [4] was 13.8 µM (active); in test [5] it was 31.9 µM (active); in test [10], 5.06 µM (active); in [11] it was 16 µM (active); in [13] it was 15.6 µM (active).

For `COP(=O)(OC)O/C(=C\Cl)c1cc(Cl)c(Cl)cc1Cl`, the Potency result in [1], in [2], in test [3], in [8], in [13] and in [12] was “inactive” throughout. The Potency in test [4] is 54.5 µM (active); in test [14], 79.6 µM (active); in test [9], 5.03 µM (active); in test [10], 44.8 µM (active); in test [11] it was 1.42 µM (active).
